Publication PMC5540273 (PLoS ONE, 2017)

Tested on: PRKG2
Details: concentration: 1 μM,replicates: in singlicate; n = 1
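Also: KINOMEscan kinase panel screen.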

SMILES	%Inh
CC(C)c1nc(-c2cccc(NS(=O)(=O)c3ccccc3)c2)c(-c2ccnc(Nc3ccc4c(c3)CN(C)CC4)n2)s1 [GSK1649598]	0%
C[C@@H](Oc1cc(-n2cnc3cc(-c4cnn(C)c4)ccc32)sc1C(N)=O)c1ccccc1Cl [GSK580432]	2%
CCn1c(-c2nonc2N)nc2cncc(CNC3CCNCC3)c21.Cl [SB-747651]	86%
CN1CCN(CCCNc2nccc(-c3c(-c4ccc(F)cc4)nn4cc(C(N)=O)ccc34)n2)CC1 [GW622475]	0%
Cc1ccc(C(=O)Nc2ccc(Oc3ccc4nc(NC(=O)C5CC5)cn4c3)c(F)c2)c(=O)n1-c1ccccc1	0%
CC(=O)Nc1ccc(-c2cc3ncnc(SCC(=O)O)c3s2)cc1	10%
Cn1ccc2ncnc(Oc3ccc(NC(=O)Nc4ccnc(C(F)(F)F)c4)c(Cl)c3)c21	9%
NC(=O)c1ccc(-c2cc3ncnc(SCC(=O)O)c3s2)cc1	0%
CN(c1ccc2c(c1)nc(NCc1ccc(F)cc1)n2C)c1ccnc(Nc2ccc(CS(C)(=O)=O)cc2)n1.Cl [GW813244]	0%
FC(F)(F)c1cc(Br)cc(Nc2nccc(-c3cnn4ncccc34)n2)c1 [GW810578]	0%
Cn1ccc2ncnc(Oc3ccc(NC(=O)Nc4cccc(C(F)(F)F)c4)c(F)c3)c21	17%
CCCC(=O)Nc1n[nH]c2ncccc12 [SB-601436]	0%
CN(c1ccccc1CNc1nc(Nc2ccc3c(c2)CC(=O)N3)ncc1C(F)(F)F)S(C)(=O)=O	0%
COC(=O)c1cccc(NC(=O)NC2CCN(c3ccnc(Nc4cc(OC)c(OC)c(OC)c4)n3)C2)c1 (centres unmarked) [GSK1379767]	7%
Cc1n[nH]c2cc(Nc3ccnc(Nc4cccc(CN5CCOCC5)c4)n3)ccc12 [GW682569]	3%
O=C(Nc1cccc(C(F)(F)F)c1)c1cccc(Oc2ccc3nccn3n2)c1	1%
C[C@@H]1CNc2c(sc3ccc4nc(-c5ccc(O)cc5)ccc4c23)C(=O)N1	61%
O=C(Nc1n[nH]c2cc(-c3ccco3)ccc12)C1CC1 [SB-737447]	0%
Cn1cc(-c2cccc3c(N)c(C(N)=O)nnc23)cn1	11%

SMILES	%Inh
OCCn1cc(-c2cnc3nnn(Cc4ccc5ncccc5c4)c3n2)cn1	0%
Cl.c1ccc(Oc2ccc(Nc3ccnc4cc(-c5ccc(CN6CCNCC6)o5)ccc34)cc2)nc1 [GW567142]	0%
CS(=O)c1ccc(-c2coc3ccc(-c4n[nH]c(=O)o4)cc23)cc1 (centres unmarked)	0%
CS(=O)(=O)Nc1ccc(-c2ccnc3[nH]ccc23)cc1 [GSK993273]	77%
COC(=O)Nc1nc2cc(Oc3ccc(NC(=O)Nc4cc(C(F)(F)F)ccc4Cl)cc3)ccc2[nH]1.Cl [GW697465]	0%
O=C(Nc1ccc(Oc2ccc3nc(NC(=O)C4CC4)cn3n2)c(F)c1)c1cccn(-c2ccccc2)c1=O	1%
CCNCC(Cc1ccccc1)NC(=O)c1cc(Br)c(-c2ccnc3[nH]ccc23)s1.Cl.Cl (centres unmarked) [GSK1383280]	99%
Cc1ccn2nc(-c3ccc(F)cc3)c(-c3ccncc3)c2c1.Cl [GW457859]	19%
C[C@@H]1CNc2c(sc3ccc4nc(-c5ccncc5)ccc4c23)C(=O)N1	57%
Nc1nccc(-c2ccc3c(N)n[nH]c3c2)n1 [GSK1034945]	68%
COC(=O)c1cccc(NC(=O)NC2CCN(c3ccnc(NCc4ccc(F)cc4)n3)CC2)c1 [GSK1379860]	0%
CC(=O)Nc1nc2cnc(Nc3cc(NC(=O)c4cccc(CC(C)(C)C#N)c4)ccc3C)nc2s1	17%
O=C1NCCc2[nH]c(-c3ccncc3)cc21	99.1%
COc1cccc(CNC(=O)NC2CCN(c3ccnc(Nc4cc(OC)c(OC)c(OC)c4)n3)C2)c1 (centres unmarked) [GSK1379765]	0%
NC(=O)Nc1sc(-c2ccc(F)cc2)cc1C(N)=O [GW789449]	8%
CS(=O)(=O)c1cccc(CNc2nc(Nc3ccc4c(c3)[C@@H]3C[C@@H]4CNC3=O)ncc2C(F)(F)F)c1	0%
O=c1[nH]cc(-c2ccc(O)cc2)c2sc(-c3ccncc3)cc12 [GSK1033723]	14%
CC(C(=O)NC1CCN(c2ccnc(Nc3ccc(F)cc3)n2)C1)c1ccc(Cl)cc1 (centres unmarked) [GSK1379713]	0%

Tested on: T1, PRKR
T1 construct: gene EIF2AK2
Details: concentration: 1 μM,replicates: in singlicate; n = 1

SMILES	%Inh
CC(C)c1nc(-c2cccc(NS(=O)(=O)c3ccccc3)c2)c(-c2ccnc(Nc3ccc4c(c3)CN(C)CC4)n2)s1 [GSK1649598]	29%
C[C@@H](Oc1cc(-n2cnc3cc(-c4cnn(C)c4)ccc32)sc1C(N)=O)c1ccccc1Cl [GSK580432]	0%
CCn1c(-c2nonc2N)nc2cncc(CNC3CCNCC3)c21.Cl [SB-747651]	0%
CN1CCN(CCCNc2nccc(-c3c(-c4ccc(F)cc4)nn4cc(C(N)=O)ccc34)n2)CC1 [GW622475]	2%
Cc1ccc(C(=O)Nc2ccc(Oc3ccc4nc(NC(=O)C5CC5)cn4c3)c(F)c2)c(=O)n1-c1ccccc1	4%
CC(=O)Nc1ccc(-c2cc3ncnc(SCC(=O)O)c3s2)cc1	23%
Cn1ccc2ncnc(Oc3ccc(NC(=O)Nc4ccnc(C(F)(F)F)c4)c(Cl)c3)c21	0%
NC(=O)c1ccc(-c2cc3ncnc(SCC(=O)O)c3s2)cc1	100%
CN(c1ccc2c(c1)nc(NCc1ccc(F)cc1)n2C)c1ccnc(Nc2ccc(CS(C)(=O)=O)cc2)n1.Cl [GW813244]	0%
FC(F)(F)c1cc(Br)cc(Nc2nccc(-c3cnn4ncccc34)n2)c1 [GW810578]	0%
Cn1ccc2ncnc(Oc3ccc(NC(=O)Nc4cccc(C(F)(F)F)c4)c(F)c3)c21	10%
CCCC(=O)Nc1n[nH]c2ncccc12 [SB-601436]	0%
CN(c1ccccc1CNc1nc(Nc2ccc3c(c2)CC(=O)N3)ncc1C(F)(F)F)S(C)(=O)=O	0%
COC(=O)c1cccc(NC(=O)NC2CCN(c3ccnc(Nc4cc(OC)c(OC)c(OC)c4)n3)C2)c1 (centres unmarked) [GSK1379767]	19%
Cc1n[nH]c2cc(Nc3ccnc(Nc4cccc(CN5CCOCC5)c4)n3)ccc12 [GW682569]	23%
O=C(Nc1cccc(C(F)(F)F)c1)c1cccc(Oc2ccc3nccn3n2)c1	0%
C[C@@H]1CNc2c(sc3ccc4nc(-c5ccc(O)cc5)ccc4c23)C(=O)N1	0%
O=C(Nc1n[nH]c2cc(-c3ccco3)ccc12)C1CC1 [SB-737447]	0%
Cn1cc(-c2cccc3c(N)c(C(N)=O)nnc23)cn1	0%

SMILES	%Inh
OCCn1cc(-c2cnc3nnn(Cc4ccc5ncccc5c4)c3n2)cn1	0%
Cl.c1ccc(Oc2ccc(Nc3ccnc4cc(-c5ccc(CN6CCNCC6)o5)ccc34)cc2)nc1 [GW567142]	0%
CS(=O)c1ccc(-c2coc3ccc(-c4n[nH]c(=O)o4)cc23)cc1 (centres unmarked)	20%
CS(=O)(=O)Nc1ccc(-c2ccnc3[nH]ccc23)cc1 [GSK993273]	41%
COC(=O)Nc1nc2cc(Oc3ccc(NC(=O)Nc4cc(C(F)(F)F)ccc4Cl)cc3)ccc2[nH]1.Cl [GW697465]	0%
O=C(Nc1ccc(Oc2ccc3nc(NC(=O)C4CC4)cn3n2)c(F)c1)c1cccn(-c2ccccc2)c1=O	0%
CCNCC(Cc1ccccc1)NC(=O)c1cc(Br)c(-c2ccnc3[nH]ccc23)s1.Cl.Cl (centres unmarked) [GSK1383280]	22%
Cc1ccn2nc(-c3ccc(F)cc3)c(-c3ccncc3)c2c1.Cl [GW457859]	12%
C[C@@H]1CNc2c(sc3ccc4nc(-c5ccncc5)ccc4c23)C(=O)N1	0%
Nc1nccc(-c2ccc3c(N)n[nH]c3c2)n1 [GSK1034945]	0%
COC(=O)c1cccc(NC(=O)NC2CCN(c3ccnc(NCc4ccc(F)cc4)n3)CC2)c1 [GSK1379860]	0%
CC(=O)Nc1nc2cnc(Nc3cc(NC(=O)c4cccc(CC(C)(C)C#N)c4)ccc3C)nc2s1	0%
O=C1NCCc2[nH]c(-c3ccncc3)cc21	9%
COc1cccc(CNC(=O)NC2CCN(c3ccnc(Nc4cc(OC)c(OC)c(OC)c4)n3)C2)c1 (centres unmarked) [GSK1379765]	0%
NC(=O)Nc1sc(-c2ccc(F)cc2)cc1C(N)=O [GW789449]	35%
CS(=O)(=O)c1cccc(CNc2nc(Nc3ccc4c(c3)[C@@H]3C[C@@H]4CNC3=O)ncc2C(F)(F)F)c1	0%
O=c1[nH]cc(-c2ccc(O)cc2)c2sc(-c3ccncc3)cc12 [GSK1033723]	0%
CC(C(=O)NC1CCN(c2ccnc(Nc3ccc(F)cc3)n2)C1)c1ccc(Cl)cc1 (centres unmarked) [GSK1379713]	0%
